Bioassay records (PubChem BioAssay)
Sampled rows, rich in hits. Any-hit rate of the full collection: about 4.1%.
hgDAF-12 ag – H. glycines DAF-12 receptor agonists, primary screen, cell-based, luminescence, HEK293, GAL4 fusion, UAS-luciferase; Nuclear hormone receptor DAF-12 (Heterodera glycines), GAL4 fusion; HEK293 GAL4-hgDAF12 UAS-luciferase reporter, agonist luminescence; normalized to butyrate control; activation, % at 6.8 µM; hit rate 1.8% among 370,000;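 active = activation above a cutoff set at the mean of all screened compounds plus 3 SD, cut at about 10% in these data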;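 note: 0% = DMSO wells and 100% = sodium butyrate wells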
DAX1 inh-1 – DAX1 (NR0B1) inhibitors, primary screen, cell-based, HEK293, Gal4-DAX1, luciferase luminescence | Nuclear receptor subfamily 0 group B member 1 (Homo sapiens), P51843 | HEK293 Gal4-DAX1 luciferase reporter | inhibition, % at 6.75 µM | hit rate 0.99% among 340,000 | AID 504766, 2011;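 active = inhibition above the mean over all tested compounds plus 3 SD, cut at about 4.2% in these data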;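 note: 0% = DAX1-transfected cells with DMSO and 100% = empty-vector control cells with DMSO; inhibition shows as a rise in luminescence from relieved DAX1 repression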
Target sequence (P51843 207-470 limits assumed): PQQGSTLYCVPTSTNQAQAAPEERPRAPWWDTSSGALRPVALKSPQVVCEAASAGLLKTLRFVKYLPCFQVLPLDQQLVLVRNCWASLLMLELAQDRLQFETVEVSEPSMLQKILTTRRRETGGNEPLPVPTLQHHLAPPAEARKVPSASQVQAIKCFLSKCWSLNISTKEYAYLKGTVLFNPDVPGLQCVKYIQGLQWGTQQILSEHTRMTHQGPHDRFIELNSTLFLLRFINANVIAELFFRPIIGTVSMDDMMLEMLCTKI
DAX1 inh-2 – DAX1 (NR0B1) inhibitors on StAR promoter, primary screen, cell-based, luminescence, SF-1 (NR5A1), full-length DAX-1 | inhibition, % at 6.8 µM | AID 652010, 2013 | hit rate 1.1% among 370,000 | HEK293T StAR-luciferase reporter, SF-1/DAX-1 repression relief;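 active = inhibition above the mean over all tested compounds plus 3 SD, cut at about 3.6% in these data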;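 note: 0% = DAX-1 cells with DMSO and 100% = cells lacking DAX-1 with DMSO; higher inhibition means more luminescence from relief of DAX-1 repression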
ssDAF12 agonist – S. stercoralis DAF-12 nuclear receptor activators, primary screen, cell-based, luminescence, HEK293, GRIP1 co-expression, lit1-tk-luc. Nuclear hormone receptor DAF-12 (Strongyloides stercoralis). HEK293 ssDAF-12/GRIP1 lit1-tk-luc reporter; % of 3 µM dafachronic acid response. activation, % at 6.8 µM. hit rate 1% among 370,000. AID 652126, 2013;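 active = activation above the mean over all tested compounds plus 3 SD, cut at about 0.9% in these data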;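 note: 0% = DMSO-only wells and 100% = 3 µM delta7-dafachronic acid wells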
hcDAF12 agonist – H. contortus DAF-12 nuclear receptor activators, primary screen, cell-based, luminescence, HEK293, lit1-tk-luc reporter. HEK293 hcDAF-12 lit1-tk-luc reporter; 0% DMSO, 100% Δ7-dafachronic acid. activation, % at 6.8 µM. hit rate 1.4% among 370,000;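 active = activation above the mean of all tested compounds plus 3 SD, cut at about 5.5% in these data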;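 note: 100% = response to 3 µM Δ7-dafachronic acid high control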
Starred values were filed as active, the others as inactive; / = no result shown.

SMILES	hgDAF-12 ag	DAX1 inh-1	DAX1 inh-2	ssDAF12 agonist	hcDAF12 agonist
COc1ccc(OC(=O)Nc2ccccc2)cc1	6	1	3.9*	0	3
O=c1cc(N2CCc3ccccc32)[nH]c(=O)n1-c1ccc(Br)cc1	-1	-1	1	-1	5.8*
CCN(CC)C(=O)CC[C@@H]1CC[C@]2(CCCN(Cc3ccccn3)C2)O1	-1	/	1	-1	-2
CC(C)(C)C(=O)OC12CCCN(C1)/C(=C/c1ccccc1)C2 (stereo unspecified)	6	/	1	-1	-1
Cc1sc(NC(=O)c2ccco2)c(C(Nc2ccccn2)c2ccccc2)c1C (stereo unspecified)	11*	0	0	-1	2
COc1ccc(Nc2ccc(C(=O)O)cc2[N+](=O)[O-])cc1	0	2	0	-1	-2
Cc1cc(C(=O)CN2C(=O)C(=O)N(C3CCCC3)C2=O)c(C)n1-c1ccc(F)cc1	-1	0	0	-2	-1
CC(C)c1[nH]nc2c1C(c1ccc(Br)cc1)NC2=O (stereo unspecified)	1	/	0	-1	-2
O=C1CCCC/C1=C\Nc1ccc(Cl)cn1	0	4.3*	0	-1	-1
Cc1ccc(-c2noc(C3CCCN(C(=O)c4ccccc4Br)C3)n2)o1 (stereo unspecified)	1	0	1	1.7*	0
CN(CCOC(=O)c1cc2ccccc2o1)C1CN(Cc2cn(Cc3ccccc3F)nn2)S(=O)(=O)C1 (stereo unspecified)	-2	/	1	-1	-1
O=C1c2cc(O)cc(O)c2C(=O)c2c1cc(O)c([C@@H](CO)CCO)c2O	3	2	2	0	6.1*
CC(C)(CCl)C(=O)Nc1ccc(C(F)(F)F)cc1	3	-1	0	1.1*	-1
Cc1cccc(NC(=O)c2cnc3sccn3c2=O)c1C	12*	/	3.9*	0	2
COCCNc1nc2cc(-c3ccc(C)cc3)sc2c(=O)n1C	12*	/	3.8*	1.0*	3
COC(=O)c1ccc(Cn2ccc3ccc(-c4ccc5ccn(C(=O)c6ccccc6C)c5c4)cc32)cc1	3	/	0	-1	-1
CN(C)C(=O)c1cccc(-c2cnc3c(NC=O)cc(-c4ccccc4N(C)C)cn23)c1	0	/	1	-1	0
O=C(O)c1ccc(/C=N/Nc2ccc(C(F)(F)F)cn2)cc1	19*	1	4.2*	3.4*	6.0*
COc1ccc(C(c2c[nH]c3ccccc23)c2c[nH]c3ccccc23)cc1O	5	3	-1	2.8*	5
COc1ccc(S[C@]2(C(=O)N3CCOCC3)CC(=O)N(c3ccc(Cl)cc3)[C@@H]2c2ccc(OC)cc2)cc1	-2	/	-2	-1	-3
Cc1ccc(N(CC(=O)NCC2CCCO2)C(=O)Cn2nnc(-c3cccs3)n2)cc1 (stereo unspecified)	12*	-1	3	1.1*	5.6*
COCCCNC(=O)c1ccc(OC)c(OC2CCN(C(C)C)CC2)c1	0	5.2*	0	-1	-2
O=C(/C=C1\OCc2ccccc21)OCc1ccccc1	12*	/	2	0	5
CC(C)C[C@@H]1NC(=O)[C@H]2C[C@@]3(C)c4ccccc4N[C@H]3N2C1=O	-1	/	0	-2	-3
CN(C)S(=O)(=O)c1ccc2nc(NC(=O)c3cccnc3)sc2c1	11*	4.7*	1	0	3
SMILES	hgDAF-12 ag	DAX1 inh-1	DAX1 inh-2	ssDAF12 agonist	hcDAF12 agonist
NNC(=O)Cn1nnc(-c2ccc(C(F)(F)F)cc2)n1	2	/	0	0.9*	1
Cc1cc(N2Cc3ccccc3C2)ccc1C=O	13*	0	2	0	5
CCCCCCCCN1C(=O)[C@@H](CC(=O)NCc2ccc(C)o2)C[C@@]2(C(=O)OC)C1=C[C@H](C1CCCC1)O[C@@H]2C	1	/	0	-1	0
O=C(Nc1ccc(O)cc1)C1CCCN1S(=O)(=O)c1ccc(F)cc1 (stereo unspecified)	-2	4.6*	-1	0	-1
CC(=O)N1CCN(c2ccc(N3CCN(C(C)=O)[C@H](C)C3)c(C)c2)[C@H](C)C1	-4	/	-4	-1	-3
CCOC(=O)C1CCN(C(=O)c2cc3cc4ccc(OC)cc4nc3o2)CC1	7	-1	3.8*	-1	1
CCCc1cc(=O)[nH]c(SC/C=C/c2ccccc2)n1	2	/	0	-1	1
COc1ccc(C=NNC(=O)Cc2cc(=O)[nH][nH]2)c(OC)c1	-3	/	-1	-1	2
O=C1C(=NO)CCCc2ccccc21	1	2	-1	-1	-2
COc1cccc(NC(=O)c2ccc(OC(F)(F)F)cc2)c1	11*	2	1	0	3
FC(F)(F)c1cc(CNC2CCC23CCCCC3)ccc1Cl (stereo unspecified)	1	/	/	-2	0
c1ccc(N2CCN(c3nc4cc5c(cc4s3)OCO5)CC2)cc1	6	0	0	0	0
Cc1c2ccncc2cc2c1[nH]c1ccccc12	11*	-2	-3	-1	4
CC(=O)CC[C@H]1CC[C@]2(CCCN(C(=O)C3CCCCC3)C2)O1	0	/	0	-1	-1
CCc1ccc(OC(=O)Nc2ccccc2)cc1	11*	3	2	1	6.2*
CCCCCCCCN1CN2Cc3cc(F)ccc3C2CS1(=O)=O (stereo unspecified)	-2	/	0	0	1
COc1ccc(CCNC(=O)COC(=O)c2cc3ccccc3oc2=O)cc1OC	3	0	-1	1.4*	4
CN(C)c1ccc(C(=S)NC2CCCCC2)cc1	13*	5.1*	4.3*	0	4
O=C(Cc1ccccc1)NNc1ccc2ccccc2c1	1	3	2	0	5.9*
COc1cccc(NS(=O)(=O)NC(=O)c2c[nH]c3ccccc23)c1	1	0	0	-1	0
O=C(CSc1nnc(-c2ccccc2)n1-c1ccccc1)Nc1cccc2ccccc12	0	/	-1	0	2
CCOC(=O)[C@]12CCCC=C1N(Cc1ccc(OC)cc1)C(=O)[C@@H]2CC(=O)NCCCOC	-1	/	-1	-1	-2
Cc1ccc(N/C=C2\CCCCC2=O)nc1	7	0	0	-1	1
